# From PubChem BioAssay
# Only some compounds are listed: those with a hit (about 6% of all), similar ones and a draw of the others.
# DRD3 antagonist – antagonists of human D3 dopamine receptor. max response, negative = inhibition, %. actives 2.5% (n = 360,000). P35462. D3R cells, DiscoveRx beta-arrestin luminescence, antagonist mode; stronger effect = lower value. AID 652054; in the data active means max response below about -50%; inconclusive means no clear call, values can overlap the other calls; further: on the % scale 0 is the no-effect control and ±100 the full control effect
# Target sequence (P35462 whole entry, looked up): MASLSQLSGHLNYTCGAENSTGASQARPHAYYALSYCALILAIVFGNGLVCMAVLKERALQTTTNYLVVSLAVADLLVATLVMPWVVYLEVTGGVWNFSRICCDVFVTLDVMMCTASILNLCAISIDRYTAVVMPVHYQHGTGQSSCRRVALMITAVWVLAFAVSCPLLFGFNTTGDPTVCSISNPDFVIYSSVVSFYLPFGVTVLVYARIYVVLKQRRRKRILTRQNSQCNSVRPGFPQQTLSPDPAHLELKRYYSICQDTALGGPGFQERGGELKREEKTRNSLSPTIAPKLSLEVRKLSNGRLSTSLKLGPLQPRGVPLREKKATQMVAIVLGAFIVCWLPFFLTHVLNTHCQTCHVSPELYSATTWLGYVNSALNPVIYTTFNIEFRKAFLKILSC
#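 Cells plated overnight at 1500 cells/well, then exposed to library compounds with dopamine controls for 90 minutes at 37 degrees C. DiscoveRx reagent added for 30–60 minutes at room temperature; luminescence read, quantitative HTS format.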
# D1 potentiator – enhances dopamine response at the human D1 receptor; actives 0.036% (n = 360,000); P21728; HEK293 TREx D1 cells, calcium flux, dopamine EC20 potentiation; potentiation, % at 10 µM; in the data active means potentiation above about 30%; further: 0% is about no effect
# DRD3 agonist – agonists of human D3 dopamine receptor; P35462; actives 0.58% (n = 410,000); max activation, %; AID 652048; D3R DiscoveRx beta-arrestin cells, luminescence, 90 min; in the data active means max activation above about 30%; further: 0% is about no effect
#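 Agonist-mode cell screen: cells plated at 1500/well and incubated overnight at 37 °C, then exposed to library compounds for 90 min at 37 °C. Detection reagent was added for 30–60 min at room temperature, and luminescence was read.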
# D1 ag – human D1 receptor agonism; P21728; activation, % at 2 µM; HEK293 T-REx D1 cells, calcium flux, agonist mode; actives 1% (n = 360,000); in the data active means activation above about 30%; further: 0% is about no effect
#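 Tetracycline-induced HEK293 TREx D1 cells, force-coupled to calcium signalling, were dye-loaded with a no-wash calcium kit. Compound was pin-added after a 10 s baseline. Fluorescence was read kinetically at 1 cycle/s for 180 s, with calcium rises flagged as agonism.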
# BCR signal inh – blocks chronic active B-cell receptor signaling; Potency, µM (top dose mostly 46.1 µM), without a hit: at the highest dose activity change, negative = inhibition, most hits filed as inhibitors; ABC-DLBCL IkBa-CBG/CBR reporter, luminescence ratio, 4 h; actives 0.05% (n = 340,000); AID 493014; active means well fitted inhibition curve with a large enough effect in the signal ratio, with a control signal flat, not every such curve was filed as active; inconclusive means small, poorly fitted or top-dose-only effect, or effect the other way, or a change in a side signal; the % refers to the signal ratio;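 further: potency means the concentration at half of the fitted maximal effect; plate controls were basal doxycycline-induced cells for no effect and cells given 10 µM MG132 for full effect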
#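 Doxycycline induced both beetle luciferases in TMD8 lymphoma cells; IKK-driven degradation limits the IkappaBalpha-fused green signal, while red luminescence normalises for cell number and nonspecific effects. Compounds tested up to 46 uM, 4 hrs.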
# D1 antag – blocks dopamine activation of the human D1 receptor. actives 3.2% (n = 360,000). activity change, negative = inhibition, % at 10 µM. HEK293 TREx D1 cells, calcium flux, dopamine EC80; stronger effect = lower value. P21728. AID 504652; in the data active means activity change below about -30%; further: on the % scale 0 is the no-effect control and ±100 the full control effect
#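 Allosteric or orthosteric antagonism assessed as attenuation of the calcium response to EC80 dopamine, added 180 s after compound, in induced HEK293 Trex D1 cells loaded with no-wash calcium dye.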
# * hit, by the source's call; ? = inconclusive; / = not tested or not shown.
SMILES,DRD3 antagonist,D1 potentiator,DRD3 agonist,D1 ag,BCR signal inh,D1 antag
Cc1cccc(NC(=O)NCc2cccnc2)c1C,4,-4,1,2,-3%,-34*
CC(O)(c1cccc(F)c1)c1nc(-c2ccccc2)cs1 (stereo unspecified),-89*,/,-12,/,/,/
O=C(O)[C@@H]1Cc2c([nH]c3ccccc23)C2CCC(=O)N21 (stereo partly specified),-2,3,-6,2,-3%,0
c1ccc(C2CCC(N3CCN(c4ccccc4)CC3)CC2)cc1 (stereo unspecified),-52*,-10,-6,-3,0%,16
CC(C)N1CC=C2C(C#N)=C(N)C(C#N)(C#N)[C@H](c3ccoc3)[C@H]2C1,/,-1,/,13,10%,3
CCCNC(=S)NCCN1CCCCC1,-63*,-7,-1,0,?,5
CC12CCC3C(CCC4CC(O)CCC43C)C1CC(O)C2 (stereo unspecified),82,/,31*,/,/,/
O=C(NCCCN1CCOCC1)c1ccccc1N1C(=O)[C@@H]2Cc3c([nH]c4ccccc34)C(c3ccc(F)cc3)N2C1=O (stereo partly specified),16,-2,33*,1,9%,-11
COC(=O)[C@@]1(C(C)C)N=C(c2cc(OC)c(OC)c(OC)c2)[C@]2(O1)C(=O)N(C)c1ccc(Br)cc12,2,/,0,/,/,/
C[C@@H]1CN([C@@H](C)CO)C(=O)c2cc(NC(=O)c3ccccc3)ccc2O[C@@H](C)CCCCO[C@@H]1CN(C)S(=O)(=O)c1ccc(F)cc1,10,/,1,/,/,/
COc1ncnc2c1ncn2CCCN(CCCc1ccccc1)CCCn1cnc2c(OC)ncnc21,-9,/,-8,/,/,/
CCc1ccc2nc(N3CCC(C(=O)O)CC3)sc2c1,/,-7,1,0,/,2
CCCc1nnc(SCCSc2nnc(CCC)n2N)n1N,16,-1,5,12,2%,-32*
CCCc1cc(=O)n2[nH]c(-c3ccco3)nc2n1,-14,-2,43*,1,?,10
Nc1ccc(N2CCCCC2)c2nonc12,?,-2,1,1,-7%,-7
NC1(C(=O)O)CC1,-75*,/,-48,/,/,/
O=C(N/N=C/c1ccco1)c1cc(-c2ccc(Cl)s2)[nH]n1,3,-1,-6,28,3%,-43*
Cc1ccc(C)c(S(=O)(=O)N2CCN(C(=O)CSc3ccccc3F)CC2)c1,2,-8,-4,31*,0%,-27
COc1ccc([C@]23Cc4cc(OC)c(OC)cc4C(O2)c2c(c4ccccc4oc2=O)O3)cc1,/,-4,/,2,?,-8
O=C(Cn1ccc2cc(S(=O)(=O)N3CCCCCC3)ccc21)NCCc1ccc(Cl)cc1,/,0,-14,7,/,4
CCCC(=O)Nc1ccc2c(c1)nc(CCN1CCC(C)CC1)n2C,-3,/,-5,/,/,/
COc1ccc(-c2cc(=O)c3cc(OCC(=O)OC(C)C)ccc3o2)cc1,/,-1,6,19,/,-60*
O=C(N/N=C/c1ccncc1)c1cc2c(ccc3ccccc32)o1,0,0,0,2,-12%,-32*
CCOC(=O)C1=C(C)NC(C)=C(C(=O)OCC)C1c1ccc(O)cc1,-4,-7,-1,0,?,-36*
O=C(NCc1ccccc1)C(CCc1ccccc1)n1c(=O)c(-c2ccccc2)nc2ccccc21 (stereo unspecified),-71*,/,-15,/,/,/
SMILES,DRD3 antagonist,D1 potentiator,DRD3 agonist,D1 ag,BCR signal inh,D1 antag
Cc1nc(-c2coc3cc(OCC(=O)O)ccc3c2=O)cs1,15,-3,3,0,?,3
Nc1nc(N)c2[nH]c(=S)[nH]c2n1,-6,/,10,/,/,/
COc1cc2cc(CNc3ccccc3)c(=O)n(CC(=O)Nc3ccc(C)c(Cl)c3)c2cc1OC,/,-1,-7,30*,/,6
O=C1c2ccccc2-c2onc3ccc(Oc4ccccc4)c1c23,-116*,21,-9,11,?,97
Cc1ccc(S(=O)(=O)N2[C@H](CC(=O)c3ccc(F)cc3)OC[C@@H]2C(C)C)cc1,-7,/,-9,/,/,/
CC(C)n1cc(/C=N/NC(=O)COc2cccc3cccnc23)c2ccccc21,16,6,34*,1,-14%,5
CSc1ccc(Cl)c(C(=O)OCC(=O)N(C)CCC#N)c1,2,-1,-3,1,?,2
Cc1ccc(Cl)cc1Nc1sc(C(=O)c2ccccc2)c(N)c1S(=O)(=O)c1ccccc1,/,3,10,54*,/,-51*
COc1ccc(OCC(O)CN2CCN(c3ncccn3)CC2)cc1 (stereo unspecified),?,5,31*,2,-7%,2
Cc1ccc(OCCCN2CCOCC2)c([N+](=O)[O-])c1,?,-3,-10,3,?,-1
CCn1nc(C(=O)NNC(=O)COc2ccc(OC)cc2)c2ccccc2c1=O,34,-5,2,0,-3%,-1
C(=C\c1ccccc1)/CN1CCN(C(c2nnnn2C2CCCCC2)C2CC2)CC1 (stereo unspecified),-4,/,-7,/,/,/
CC(=O)c1ccc(S(=O)(=O)N2Cc3ccccc3CC2C(=O)O)cc1 (stereo unspecified),-12,6,3,2,-6%,27
COc1ccc(NC2CCCN(C(=O)c3cc(C)nc4cc(F)ccc34)C2)cc1 (stereo unspecified),-7,-1,-2,0,-6%,-3
CCC1Nc2ncnc(N3CCCCC3)c2N(Cc2ccccc2)C1=O (stereo unspecified),-13,8,-8,-1,-9%,18
COc1cc(F)c(S(=O)(=O)N2CCN(S(=O)(=O)c3ccc4c(c3)OCCO4)CC2)c(F)c1,/,-2,/,5,/,20
CN(C)CCN(Cc1ccccc1)S(=O)(=O)c1ccc(-c2cc(C(F)(F)F)on2)s1,/,-6,-21,13,/,-6
O=C(Cc1cccs1)Nc1nc(-c2ccc(F)c(F)c2)cs1,22,-5,10,2,?,-8
COC(=O)c1c(-c2ccc(OC)cc2)sc2cc(OC)c(OC)cc12,84,/,19,/,?,/
CCCCn1c(N)c(NCC)c(=O)[nH]c1=O,2,5,-4,4,2%,2
